The panel holds about 79,000 compounds, 15% with a hit somewhere; the sample as a whole holds those more often. A number with no mark means an inactive call. The source made the active and inactive calls. Rule as the data show it: active = growth inhibition above about 70%; inactive = the rest.
What was measured:
[1] = NCI Yeast Anticancer Drug Screen. Data for the rad50 strain (AID 155);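 also: 0% = growth of vehicle-only cultures of the same strain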; details: S. cerevisiae rad50 strain growth inhibition; at 50.0 µM; active compounds read high
Summary of the method: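 Genetically altered yeast (DNA repair pathway); compound treatment; growth inhibition vs vehicle ctrl.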

[2] = NCI Yeast Anticancer Drug Screen. Data for the mec2-1 strain (AID 157); details: S. cerevisiae mec2-1 strain, at 50.0 µM, active compounds read high
Summary of the method: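 mec2-1 yeast strain, carrying an alteration in DNA damage repair or cell cycle control, was exposed to compounds; growth inhibition was measured relative to vehicle-treated controls.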

[3] = NCI Yeast Anticancer Drug Screen. Data for the sgs1 mgt1 strain (AID 161);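 also: 0% = growth of cultures given vehicle only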; details: S. cerevisiae sgs1 mgt1 strain, at 50.0 µM, active compounds read high
Summary of the method: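 This yeast growth screen uses a strain with defined DNA-repair lesions; compound-treated growth is compared with vehicle-treated growth.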

[4] = NCI Yeast Anticancer Drug Screen. Data for the cln2 rad14 strain (AID 165);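 also: 0% = growth equal to vehicle treated cultures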; details: S. cerevisiae cln2 rad14 strain, at 50.0 µM, active compounds read high
Summary of the method: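 Yeast carrying cln2 and rad14 alterations (cell cycle control and DNA damage repair) were exposed to compounds. Growth inhibition was measured against vehicle-treated controls.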

[5] = NCI Yeast Anticancer Drug Screen. Data for the bub3 strain (AID 167); details: S. cerevisiae bub3 mutant strain, at 50.0 µM, active compounds read high
Summary of the method: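 Yeast carrying a defined mutation is treated with each compound, and growth is compared with that of vehicle-exposed cells to give inhibition.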

[6] = NCI Yeast Anticancer Drug Screen. Data for the mlh1 rad18 strain (AID 175); details: S. cerevisiae mlh1 rad18 strain growth inhibition; at 50.0 µM; active compounds read high
Summary of the method: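 Growth inhibition of the yeast strain was measured after compound exposure and expressed relative to vehicle-treated controls. The strain carries defined defects in DNA damage repair.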

| SMILES | growth inhibition [1] [%] | growth inhibition [2] | growth inhibition [3] | growth inhibition [4] [%] | growth inhibition [5] | growth inhibition [6] [%] |
| --- | --- | --- | --- | --- | --- | --- |
| CN(C)N=Nc1c(F)cc(F)c(F)c1F | 4.75 | 3.35% | -9% | -14.2 | 7.3% | -4.05 |
| NC(=O)C[n+]1cccc(C(=O)Nc2ccc(Cl)cc2)c1 | 2.3 | 9.3% | 3.95% | -23.4 | 29.2% | -0.75 |
| O=C(O)C(c1ccccc1)C1(O)CC2CCC1C2 (stereo not drawn) | -38 | -45.5% | -36.6% | -10.7 | -56% | -54.5 |
| O=C(CN(Cc1ccccc1)Cc1ccccc1)C(O)C1OC(c2ccccc2)OCC1O (stereo not drawn) | 1.45 | -5.55% | -2.3% | -4.5 | -1.65% | -4.1 |
| COC(=O)c1ccccc1C1CN=NC12Cc1c(ccc3c1CCC3)C2=O (stereo not drawn) | -4.35 | -5.95% | -15.1% | -9.7 | 27.9% | -0.85 |
| COc1ccc(C2Cc3cc(OC)c(OC)cc3C(c3ccccc3)N2)cc1OC (stereo not drawn) | 8.7 | 18.7% | 16.7% | 12.5 | -1.25% | 30.5 |
| CCCCCO/C=C/CN1CCOCC1 | 8.85 | 15.2% | 3.1% | -8.5 | 11.8% | -3.2 |
| O=C(NC(CO)C(=O)O)c1ccccc1 (stereo not drawn) | 6.65 | -14.2% | -14.5% | -44.5 | -18.9% | -12.9 |
| CC(=N/NC(=S)NCCN1CCCC1)/C(C)=N\NC(=S)NCCN1CCCC1 | 50.6 | 4.95% | 47.6% | 10.6 | 12.7% | 35.1 |
| COc1ccc(N2C(=O)C(=O)N(C)C2=O)c2ccccc12 | -15.1 | -26.7% | -2% | 6.1 | 2.85% | -7.95 |
| c1ccc(-c2cc3c4ccccc4ccn3c2)cc1 | 15.2 | 10.2% | 20.2% | 3.65 | -2.95% | -5.95 |
| CN1C(=O)C=C(C=Nc2ccc(-c3ccccc3)cc2)C2CCCCC21 (stereo not drawn) | 0.85 | -8.75% | -8.05% | 6.55 | 11.5% | 6.75 |
| CCOC(=O)Cn1c(=O)c(-c2ccccc2NC(C)=O)nc2ccccc21 | -12.3 | -3.65% | -7.9% | -6.1 | 0.4% | -14.1 |
| CN(C)CCC1(C2=CCCC2)CC/C(=C\c2ccccc2)C1=O (stereo not drawn) | 16.9 | -17.8% | -5.6% | 14.7 | -45.6% | 2.5 |
| COCc1cc(CC(C)=O)nc(C/C=N/NC(N)=O)n1 | -18.4 | -10.4% | -9.75% | -28.4 | -47% | -11.7 |
| Nc1ccccc1NC1CCN(Cc2ccccc2)CC1 | 27.2 | -3.35% | 25.8% | 33.5 | 22.9% | 19.1 |
| C#CCOC(=O)c1ccccc1O | 15.2 | 2.8% | 17.4% | 13.4 | 16.9% | 12.2 |
| NC(=O)c1sc(N2CCCC2)nc1N | 13.2 | 23.9% | 22.1% | 0.95 | 9.8% | 9.05 |
| O=C1C2C=CC(n3[nH]c(=O)n(Cc4ccccc4)c3=O)CC2C(=O)N1c1ccc(Br)cc1 (stereo not drawn) | -3.8 | 3.8% | 3.1% | -30.4 | 4.15% | 2 |

| SMILES | growth inhibition [1] [%] | growth inhibition [2] | growth inhibition [3] | growth inhibition [4] [%] | growth inhibition [5] | growth inhibition [6] [%] |
| --- | --- | --- | --- | --- | --- | --- |
| CCOC(=O)C(C(O)c1ccc([N+](=O)[O-])cc1)P(=O)(OCC)OCC (stereo not drawn) | 24.3 | -16.4% | -4.7% | 5.25 | -10.9% | -20.2 |
| CCC/C=C(/C=N/Nc1ccc([N+](=O)[O-])cc1[N+](=O)[O-])CC | 16.4 | -10.7% | -7.8% | 32.6 | 0.75% | 4.05 |
| O=C(NCCN1CCCCC1)c1ccc(I)cc1 | 9.2 | 0.95% | 24.8% | 10.2 | 22.4% | 8.6 |
| CCCn1c(=S)[nH]c2c(=O)n(C)c(=O)n(C)c21 | -3.55 | -8.9% | -0.45% | -17.8 | -4.85% | 5.65 |
| CC(=O)OCC(CO)(CO)COC(C)=O | 8.25 | 8.65% | -16.2% | 7.45 | -3.7% | -6.7 |
| CCC(O)C(C)C(O)CC (stereo not drawn) | 7.9 | 14.7% | 2.6% | 13.3 | 13.2% | 17.5 |
| Cc1ccc(N(C(=O)Nc2ccc(F)c(Cl)c2)C2=NCC(C)S2)cc1 (stereo not drawn) | -57.5 | -14.4% | -45% | -13.7 | -5.05% | -51.4 |
| CN(C)N=Nc1ccc(Cl)cc1C(=O)O | 14.8 | 12.3% | 20.7% | 2.2 | 17.9% | 41 |
| CSC12CC3C(=O)C=C[C@@H](O)[C@@H]3N1C(=O)C1(SC)CC3C(=O)C=C[C@@H](O)[C@@H]3N1C2=O (stereo partly drawn) | 64.3 | 78.2% (active) | 85.1% (active) | 39.8 | 72.8% (active) | 65.2 |
| CS(=O)(=O)OC12CC3CC(CC(C3)C1)C2 | 7.3 | -9.1% | -11.8% | -26.5 | -0.75% | 5.55 |
| OCC12OCC(O1)C(O)C(O)C2O (stereo not drawn) | -14.6 | 2.2% | 1.35% | -9.35 | -4.05% | -16.8 |
| COc1ccccc1NC(=O)NCCN1CCCC1 | -2.15 | 8.1% | 31.1% | -8.9 | 9.45% | 5.3 |
| CC[N+](C)(CC)c1ccccc1 | -4.35 | -54.3% | -18.6% | 0.3 | -33.5% | 1.1 |
| CCNCC(=O)Nc1ccc2c(c1)C(=O)c1ccc(NC(=O)CNCC)cc1C2=O | 20.9 | 28.5% | 29.2% | -4.55 | 3.85% | 50.8 |
| O=C(CCCn1ccnc1[N+](=O)[O-])NCCn1cncc1[N+](=O)[O-] | 0.65 | -8.2% | 5.9% | 7.6 | 0.25% | -9.9 |
| CCOC(=O)C1=C(C)N(NC(=O)Nc2ccccc2)C2(N)N(NC(=O)Nc3ccccc3)C(C)=C(C(=O)OCC)C12C(=O)OCC (stereo not drawn) | -28.1 | -44.5% | -42% | -20.7 | -7.6% | -15.8 |
| Oc1cc2c(cc1O)C1c3ccc(O)c(O)c3OCC1(O)C2 (stereo not drawn) | 21.9 | 13% | 22.7% | -1 | 9.4% | 22.4 |
| CC(=N\N=C(c1ccccc1)c1ccccc1)/C(C)=N/N=C(c1ccccc1)c1ccccc1 | -22.1 | -8.15% | -13.8% | -9 | -1.15% | -17.8 |
| Cc1cc(C)n(/N=C/c2ccccc2)c(=O)c1C#N | 7.3 | -10.3% | 0.55% | -0.55 | 35.6% | -0.05 |

From PubChem BioAssay (NCI)
